# Assay results taken from article PMC5540273 (PLoS ONE, 2017).
# Experiments:
# Details in all cases: concentration: 1 μM, replicates: in singlicate; n = 1
# [1] = tested on: KIT-autoinhibited
# [2] = tested on: KIT
# [3] = tested on: LATS1
# [4] = tested on: LATS2
# [5] = tested on: LCK
# [6] = tested on: LIMK1
# [7] = tested on: LIMK2
# [8] = tested on: T1, LKB1
# T1 construct: gene STK11
# [9] = tested on: T2, LOK
# T2 construct: gene STK10
# [10] = tested on: LRRK2
# [11] = tested on: LTK
# [12] = tested on: LYN
# [13] = tested on: T3, LZK
# T3 construct: gene MAP3K13
# [14] = tested on: MAK
# [15] = tested on: MAP3K15
# [16] = tested on: MAP3K1
# [17] = tested on: MAP3K2
# [18] = tested on: MAP3K3
# [19] = tested on: MAP3K4
# [20] = tested on: MAP4K2
# 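Further: KINOMEscan kinase panel screen.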
SMILES,%Inh [1],%Inh [2],%Inh [3],%Inh [4],%Inh [5],%Inh [6],%Inh [7],%Inh [8],%Inh [9],%Inh [10],%Inh [11],%Inh [12],%Inh [13],%Inh [14],%Inh [15],%Inh [16],%Inh [17],%Inh [18],%Inh [19],%Inh [20]
O=C(NCCCN1CCOCC1)c1cccc(Nc2nccc(Nc3ccc(Oc4ccccc4)cc3)n2)c1 [GW663929],16%,80%,0%,1%,99.3%,21%,22%,10%,23%,0%,0%,72%,28%,36%,0%,0%,0%,0%,0%,13%
Fc1ccc(-c2ncn(CCCN3CCOCC3)c2-c2cccnc2)cc1 [SB-211743],18%,2%,9%,0%,20%,9%,0%,46%,14%,0%,18%,0%,0%,15%,0%,7%,28%,0%,0%,0%
C[C@@H](Oc1cc(-n2cnc3ccc(NC(=O)NC(C)(C)C)cc32)sc1C(N)=O)c1ccccc1Cl [GSK346294],1%,20%,0%,12%,37%,0%,25%,4%,36%,0%,13%,4%,37%,0%,0%,35%,0%,0%,0%,0%
Cc1nnc(-c2ccc3ncc(-c4ccc(S(C)=O)cc4)n3c2)o1 (stereo not drawn),7%,59%,17%,13%,0%,0%,0%,3%,0%,3%,0%,18%,11%,0%,19%,4%,8%,5%,0%,0%
CCCCCc1nc2c(N)ncnc2n1CCCCC [SKF-97255],16%,17%,0%,0%,5%,0%,0%,60%,14%,0%,6%,0%,0%,0%,0%,18%,29%,0%,10%,0%
Cc1nnc(-c2ccc(C)c(-c3ccc(C(=O)Nc4ccc(NS(C)(=O)=O)cc4)cc3)c2)o1 [GW702865],0%,58%,0%,1%,17%,0%,0%,26%,6%,0%,3%,25%,21%,35%,0%,0%,0%,0%,19%,0%
COc1cc(Nc2nccc(N3CCC(NC(=O)c4cccc(NC(C)=O)c4)C3)n2)cc(OC)c1OC (stereo not drawn) [GSK1379754],8%,70%,0%,0%,30%,16%,0%,0%,0%,12%,20%,1%,0%,18%,0%,0%,10%,0%,14%,0%
Cc1cn2c(=O)cc(N3CCOCC3)nc2n1Cc1cccc(Cl)c1Cl [GSK2334006],0%,39%,0%,0%,46%,0%,6%,0%,0%,30%,7%,4%,0%,9%,2%,18%,6%,0%,0%,0%
Cc1cccc(-c2nc(Nc3ccc4ncsc4c3)c3ccccc3n2)n1 [GW867588],12%,0%,2%,0%,9%,4%,0%,23%,27%,60%,7%,0%,7%,0%,0%,0%,8%,6%,0%,0%
